High-throughput results (PubChem)
Most compounds without a hit are left out; they make up all but 9.2% or so of the library.
FLuc counter = firefly luciferase modulation, counter-screen for miR-21 project | purified FLuc, Km substrates, luminescence inhibition | Potency, µM (series often up to 57.5 µM), without a hit: at the top dose activity change, negative = inhibition, actives largely listed as inhibitors | 360,000 compounds, 6.9% hits | AID 588342;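 note: plate controls were vehicle for no effect and reference inhibitor for full effect; nearly all actives have a fitted effect of over 55% in size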
Target sequence (P08659 whole entry, looked up): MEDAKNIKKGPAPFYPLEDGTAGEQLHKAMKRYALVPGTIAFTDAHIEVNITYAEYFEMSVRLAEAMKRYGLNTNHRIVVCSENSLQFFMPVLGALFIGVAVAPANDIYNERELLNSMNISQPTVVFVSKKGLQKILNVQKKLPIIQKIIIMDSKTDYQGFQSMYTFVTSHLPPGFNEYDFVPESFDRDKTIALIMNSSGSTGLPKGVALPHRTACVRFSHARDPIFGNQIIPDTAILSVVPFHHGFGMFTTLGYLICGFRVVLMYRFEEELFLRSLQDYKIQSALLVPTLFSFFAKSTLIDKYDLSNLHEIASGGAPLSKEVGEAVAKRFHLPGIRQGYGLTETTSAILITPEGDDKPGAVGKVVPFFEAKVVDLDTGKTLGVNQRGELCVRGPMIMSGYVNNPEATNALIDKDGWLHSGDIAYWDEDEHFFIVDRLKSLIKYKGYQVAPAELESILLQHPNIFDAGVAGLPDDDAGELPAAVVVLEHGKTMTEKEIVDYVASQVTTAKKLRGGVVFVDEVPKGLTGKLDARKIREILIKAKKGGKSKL
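Purified P. pyralis luciferase (10nM final) with 10uM D-luciferin and 10uM ATP (Km levels) in 50mM Tris acetate pH 7.5, 10mM Mg acetate, 0.01% Tween-20, 0.05% BSA; qHTS 6-point titration, ~60 µM downward; luminescence read.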
NPC1 prom act = NPC1 promoter activation; Huh7 NPC1 promoter luciferase reporter, 24 h; Potency, µM (doses to about 9.22 µM), for the others: at the highest dose activation, most hits filed as activators; 320,000 compounds, 2.4% hits; AID 485313; note: % of control where 0% means no effect; nearly all actives have a fitted effect of over 60% in size
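Readout is luciferase luminescence, reflecting NPC1 promoter activation in stably transfected Huh7 cells after 24 h compound exposure at 37 °C in reduced-serum medium with 10% FBS.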
Rab9 promoter act = Rab9 promoter activation | Huh7 Rab9 promoter-luciferase reporter, luminescence, 24 h | Potency, µM (top dose mostly 9.22 µM), for the others: at the highest dose activation, negative = inhibition, hits mostly activators | 320,000 compounds, 2.8% hits | AID 485297; note: % of control where 0% means no effect; nearly all actives have a fitted effect of over 60% in size
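Promoter activation is measured as luciferase luminescence in Huh7 cells stably transfected with a Rab9 promoter–luciferase construct, following 24 h compound exposure at 37 °C and 10 min reagent incubation at ambient temperature.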
ELG1 repair inh = inhibitors of ELG1-dependent DNA repair in HEK293T cells. 330,000 compounds, 2.3% hits. HEK293T ELG1-luciferase reporter, luminescence, 16 h; DNA damage induced by 5-fluorouridine. Potency, µM (doses to about 46.1 µM), for inactives: at the highest dose activity change, negative = inhibition, hits mostly inhibitors; note: % is set by controls: 0 for no effect and ±100 for the full control effect; nearly all actives have a fitted effect of over 55% in size
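Overnight (16 hr) co-exposure of 2,000 cells/well to 5-fluorouridine and compound at 37 °C preceded detection. Luciferase was quantified via ONE-Glo luminescence; loss of signal denotes inhibition.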
ELG1 genotox = induces genotoxicity in HEK293T cells with luciferase-tagged ELG1; HEK293T ELG1-luciferase reporter, luminescence, 16 h; Potency, µM (doses to about 46 µM), for the others: at the highest dose activity change, positive = activation, most hits filed as activators; 330,000 compounds, 1.3% hits; AID 504466; note: % of control where 0% means no effect; nearly all actives have a fitted effect of over 60% in size
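HEK293T cells expressing luciferase-tagged ELG1 were treated with compound or DMSO for 16 hr at 37°C. Luciferase activity was then read after 30 min with ONE-Glo at room temperature; rising signal flags genetic stress.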
SMN2 splice up = SMN2 splice variant enhancement; HEK293 SMN2-luciferase splicing reporter, luminescence, 30-36 h; Potency, µM (doses to about 46.1 µM), without a hit: top-dose activity change, positive = activation, most hits filed as activators; 210,000 compounds, 2.8% hits; note: % of control where 0% means no effect; nearly all actives have a fitted effect of over 55% in size
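HEK293 cells carry an SMN2 […]–luciferase reporter in which exon 7 inclusion puts luciferase in frame. Cells were plated 10-12 h before compound addition, then incubated 30-36 h at 37C. ONE-Glo luminescence was read; sodium butyrate at 4.5 mM final served as control.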
Starred values were filed as active, the others as inactive; ? = inconclusive; . = no result shown; [ ] = remark or other dose. Calls come from the whole dose curve; as a rule, active = well fitted curve in the direction sought with a large enough effect; inconclusive = small, poorly fitted or top-dose-only effect, or another doubt; inactive = no such curve, though single readings can be large; an effect the other way counts as inactive or inconclusive. Potency is the fitted concentration of half-maximal effect.

SMILES | FLuc counter | NPC1 prom act | Rab9 promoter act | ELG1 repair inh | ELG1 genotox | SMN2 splice up
COc1ccc2nc(NC(=O)c3ccc4ncsc4c3)sc2c1 | 1.07µM* | 2.82µM* | 1.78µM* | ? | 5.8µM* | ?
CNc1cc(C)c(C#N)c2nc3ccccc3n12 | 3.9% | -0.8% | -0.7% | -10.0% | -6.0% | .
COc1ccc2cc(C(=O)C3CCCN(C(=O)/C=C/c4ccccn4)C3)ccc2c1 (stereo not drawn) | -2.7% | -4.6% | -4.7% | 4.4% | -1.6% | .
CCOC(=O)N1CCC(NC(=O)c2ccc3c(c2)N(Cc2ccccc2)CCS3)CC1 | 0.1% | 2.9% | 2.0% | 14.6µM* | -21.9% | -53.5%
O=C(Nc1ccc(C(F)(F)F)cc1)N1CCC(N2CCCCC2)CC1 | -0.1% | . | . | . | . | -6.0%
O=C1N/C(=C\c2nc3ccccc3s2)c2ccccc21 | 0.19µM* | 1µM* | 0.282µM* | ? | 0.58µM* | .
COCC(C)NC(=O)C(C)N1c2cccc3cccc(c23)S1(=O)=O (stereo not drawn) | -2.7% | 0.7% | 1.6% | -11.5% | 0.5% | .
Cc1cc(N(C)C)nc(Nc2ccccc2)n1 | ? | 1.8% | 1.6% | 14.6µM* | -7.3% | .
COc1ccc(Cc2nn3c(Cn4nnc5ccccc54)nnc3s2)cc1 | 10.7µM* | 3.1% | -1.6% | ? | -5.3% | -58.7%
CCOc1ccc(NS(=O)(=O)c2cc(C(=O)NCCN3CCOCC3)ccc2C)cc1 | . | . | . | -11.3% | -0.6% | .
NC(=O)CSc1nc(C2CC2)nc2sc3c(c12)CCCC3 | 1.51µM* | 2.82µM* | 2.51µM* | ? | 9.2µM* | .
Cc1ccc(S(=O)(=O)Nc2ccc(O)c3cccnc23)cc1 | -0.7% | 9.7% | 13.7% | 18.3µM* | -10.7% | .
Brc1ccccc1/C=N/N1CCCCC1 | -19.7% | -0.6% | -4.6%[1.84 µM] | 3.8% | -0.6% | .
Cc1ccc(Cc2cnc(NC(=O)c3ccco3)s2)cc1 | 0.849µM* | 0.631µM* | 0.631µM* | ? | 1.84µM* | 12.6µM*
CCOC(=O)c1c(NC(=O)CCN2CCOCC2)sc2c1CC(C)(C)OC2 | 6.1% | -4.2% | -8.0% | ? | 1.2% | ?
CN(C)CCNC(=O)c1ccc(Sc2ccc(Br)cc2)c([N+](=O)[O-])c1 | -0.9% | -5.2% | 0.7% | -11.3% | -2.9% | -53.7%
Cc1ccc(NCCC(=O)c2cccs2)cc1 | 21.3µM* | ? | 2.82µM* | ? | ? | 23.3%
C=CCNC(=O)C1CC(=O)N(c2ccc(OCC(=O)Nc3ccccc3)cc2)C1 (stereo not drawn) | 12µM* | 2.82µM* | 3.55µM* | ? | ? | 12.6µM*
O=c1c(C=NCCCn2ccnc2)c(-c2ccccc2)[nH]n1-c1nc2ccccc2s1 | 16.9µM* | -4.1% | 2.1% | -5.3% | ? | .
CC(C)(C)OC(=O)N1CCC[C@H]1c1nnc(SCc2ccc(Cl)cc2)o1 | -0.6% | -0.5% | 0.6% | -29.9% | -6.7% | .
CCC(=O)c1ccc(OCCSc2ncccn2)cc1 | 19µM* | 3.98µM* | 2µM* | ? | 3.66µM* | 7.94µM*
COc1ccc(-c2cc(C(=O)Nc3ccccc3SC)no2)cc1 | -0.5% | 4.6% | 25.4% | ? | 5.5% | 7.2%
O=C(Nc1ncc(Cc2cccc([N+](=O)[O-])c2)s1)c1ccco1 | ? | 23.5% | ? | 5.9% | 17.9% | .
CCCc1ccc(-c2ccc(C(=O)Oc3ccc(Br)cc3)cc2)nc1 | -3.9% | . | . | . | . | 3.9%
CCS(=O)(=O)c1ccc(O)c(NC(=O)c2ccc(S(=O)(=O)N3CCCCCC3)cc2)c1 | . | . | . | -9.0% | -0.8% | .
SMILES | FLuc counter | NPC1 prom act | Rab9 promoter act | ELG1 repair inh | ELG1 genotox | SMN2 splice up
CSCCC(=O)N1CCCC(CO)(CCCc2ccccc2)C1 (stereo not drawn) | 2.2% | 2.1% | 0.9% | -3.9% | 0.5% | .
Cc1ccc(C)c(CSc2ccc3nnc(-c4ccccn4)n3n2)c1 | -0.4% | -7.3% | -0.6% | ? | -9.9% | 3.7%
Cc1cc(NC(=O)c2ccc(NC(=O)C(C)Oc3ccccc3)cc2)no1 (stereo not drawn) | -0.3% | 0.6% | 2.3% | -24.3% | -2.6% | 1.2%
O=C(CCNc1cccc(Cl)c1)c1cccs1 | ? | 15.9% | 25.6% | ? | 7.7% | -5.2%
O=C(CN1C(=O)/C(=C\C=C\c2ccccc2)SC1=S)Nc1ccc(F)cc1 | -5.8% | 0.1% | 1.3% | ? | 3.9% | 4.47µM*
CCN1C(=O)C(CC(=O)Nc2ccc(OC)cc2)N(CCc2ccccc2F)C1=S (stereo not drawn) | 0.9% | -2.5% | -1.3% | 16.4µM* | -8.0% | .
CCOC(=O)c1ccc(NS(=O)(=O)c2ccc3[nH]c4c(c3c2)CCCCC4)cc1 | -12.5% | . | . | . | . | .
CCCCCCNC(=O)c1cn(CC)c2cc(N3CCN(C)CC3)c(F)cc2c1=O | 1.7% | -3.7% | 0.0% | 2.5% | -11.0% | .
NC(=S)N=Nc1ccc(NN=C(N)N)cc1 | 21.3µM* | -1.5% | 3.6% | -1.6% | -4.8% | .
Cc1ccc(C(=O)Nc2ccc3c(c2)CCC3)cc1 | 0.379µM* | ? | 0.316µM* | ? | 0.184µM* | 1.41µM*
C/C(=N\Nc1nncc2ccccc12)c1ccc(OCC(=O)N(C)C)cc1 | 12µM* | 27.3% | ? | ? | 15.1% | .
O=C(O)c1ccc(CSc2nnc(-c3ccccc3Br)o2)cc1 | 23.9µM* | 2.1% | -0.9% | 19.7% | 6.4% | .
CCOc1ccc(N(CC(=O)Nc2cccc(N(C)S(C)(=O)=O)c2)S(=O)(=O)c2ccccc2)cc1 | -2.0% | -2.8% | -1.4% | 13µM* | -10.6% | -26.7%
Cc1ccc2nc(-c3ccccn3)c(NC3CCCC3)n2c1 | -0.5% | -4.4% | -5.0% | ? | 5.8% | .
COc1ccc(N(C)S(=O)(=O)c2cccc(C(=O)Nc3ccc(OC)nc3)c2)cc1 | -1.4% | 1.1% | -5.0% | 18.4µM* | -7.8% | -18.6%
COc1cccc(/C=N/Nc2cc(Cl)nc(C)n2)c1O | 3.01µM* | ? | 2.2% | ? | 6.6% | .
NS(=O)(=O)c1ccc(CNC(=O)CSc2nc3ccc(Cl)cc3[nH]2)cc1 | 6.5% | 1.2% | -2.0% | -1.7% | 1.0% | .
O=C(N/N=C/c1ccc([N+](=O)[O-])s1)c1cccc(Br)c1 | -6.4% | -13.4% | -19.7% | 10.3µM* | -0.9% | -89.9%
C[C@@H](C(=O)Nc1ccc2ccccc2c1)[C@H]1C[C@]1(C)[C@H](NC(=O)c1cccnc1)c1ccccc1 | 2.2% | -4.7% | 0.5% | 18.4µM* | -9.3% | -12.6%
O=C(NN1C(=O)/C(=C/C=C/c2ccccc2)SC1=S)c1ccncc1 | 13.5µM* | -6.5% | 2.6% | 0.8% | -4.7% | -20.1%
COc1ccc(-c2csc3ncnc(NCCCO)c23)cc1 | -1.2% | -1.2% | 3.2% | 4.61µM* | -11.0% | .
Cc1[nH]n(-c2ccccc2)c(=O)c1-c1ccc(Cl)cc1 | ? | 6.8% | 2.2% | 10.4% | -1.6% | -14.7%
